Results as given in PubChem BioAssay AID686978 (National Center for Advancing Translational Sciences (NCATS), 2013).
Several values for one entry are separate records, joined by “and”; a condition that tells them apart may be missing. Identical values can stand only once. The whole screen tested about 420,000 compounds, of which about 64,000 (15%) were called active. Not shown: some 27% with an inconclusive outcome. Only a sample is shown. Unmarked numbers belong to inactive results. Calls come from the whole dose curve; as a rule, active = well fitted inhibition curve with a large enough effect; inconclusive = small, poorly fitted or top-dose-only effect; inactive = flat fitted curve, though single readings scatter.

Assay: qHTS for Inhibitors of human tyrosyl-DNA phosphodiesterase 1 (TDP1): qHTS in cells in absence of CPT; note: nearly all actives have a fitted effect of over 55% in size
Conditions: DT40 Tdp1-/- hTDP1 cells, no CPT, ATP luminescence, 48 h; activity change, negative = growth inhibition: at 46.2 µM (top of the series)
Summary of the method: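 DT40 Tdp1-/-;hTDP1 cells, no CPT (DMSO vehicle only), 400 cells/well; compounds pin-transferred; ≥48 hr, 37 °C; CellTiter-Glo 30 min RT dark, luminescence read.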
% is set by controls: 0 for no effect and ±100 for the full control effect; potency is the fitted concentration of half-maximal effect.

SMILES | activity change, negative = growth inhibition [%] | Potency
O=C(CCN1C(=O)c2ccccc2C1=O)NNC(=O)c1ccc(Cl)cc1Cl | 11.4 | 
COc1ccccc1C1C(C(N)=O)=C(C)Nc2nc(CCCO)nn21 (stereo unspecified) | -29.3 | 
CC(=O)Nc1ccc(S(=O)(=O)Nc2cccc(NC(=O)C(C)(C)C)c2)cc1 | -25.7 | 
Cc1cc(Br)ccc1NC(=S)NC1CCCC1 | -20.4 | 
CCCC1NC(=O)NC(C)=C1C(=O)OCC (stereo unspecified) | -0.636 | 
Cc1ccc(-n2ccc(=O)c(C(=O)O)n2)cc1 | -6.98 | 
C/C(=N\NC(=O)c1ccccc1F)c1ccccn1 |  | 0.517 µM (active)
CC1(C)CC(=O)C(C=NCCC2=CCCCC2)=C(O)C1 | -10.8 | 
CCCN1CCc2nc(N3CCN(C)CC3)ncc2C1 | -13.9 | 
Cc1cc(C(=O)NNC(=O)CCC2CCCCC2)c(C)o1 | 4.76 | 
O=C(O)c1cccc(NC(=S)N/N=C/c2c[nH]c3ccccc23)c1 | 14.2 | 
CCOC(=O)C1(CCOC)CCN(Cc2cc3ccccc3s2)CC1 |  | 16.4 µM (active)
O=S(=O)(c1cccc(-c2cn3ccccc3n2)c1)N1CCCC1 | -13.3 | 
CCc1ccc(OCCCn2c(CCCNC(=O)C3CCCCC3)nc3ccccc32)cc1 |  | 4.47 µM (active)
C[C@@H](NC(=O)c1nc[nH]c1C(=O)N1CCN(C(=O)OC(C)(C)C)CC1)c1ccccc1 | -23.7 | 
CCCn1nc(NS(=O)(=O)c2ccccc2)c2cc3cc(C)ccc3nc21 | -7.69 | 
Cc1ccc2oc(=O)ccc2c1 | -1.58 | 
O=C(CSCc1cccs1)N1CCCC1 | -13.6 | 
CSCCC(NC(=O)c1ccccc1)C(=O)N1CCCCCCC1 (stereo unspecified) | -4.61 | 
N[C@H]1CN(c2c(F)cc3c(=O)c(C(=O)O)cn(C4C[C@H]4F)c3c2Cl)CC12CC2 (stereo partly specified) | -27.3 | 
CSc1ccccc1NC(=O)C(C)N1C(=O)c2ccccc2S1(=O)=O (stereo unspecified) | -7.02 | 
O=C(Cn1c(-c2cscn2)nc2ccccc21)Nc1ccc(Cl)cc1 |  | 20.6 µM (active)
O=C(Nc1cccc2c1N(C(=O)c1ccco1)CCC2)c1ccco1 | 1.69 | 
Cc1ccccc1NC(=O)NCc1ccco1 | 8.72 | 
O=C(CSC1=NCCS1)Nc1nc(-c2ccccc2)cs1 | -21.5 | 
O=C(Nc1ccccc1)OCc1cc(-c2ccc(Cl)cc2)on1 | -8.65 | 

SMILES | activity change, negative = growth inhibition [%] | Potency
C=CCN1CN(S(=O)(=O)c2ccc(OC)cc2)c2nc3ccccc3nc21 | 11.2 | 
CC(C)CNS(=O)(=O)c1ccc(C(=O)Nc2ccc3c(c2)OCO3)cc1 | -21.9 | 
Cc1ccc(S(=O)(=O)c2nc(-c3cccs3)oc2N2CCCCC2)cc1 |  | 23.1 µM (active)
O=C(NCCO)C(=O)NCC(c1ccc2c(c1)OCO2)N1CCN(c2ccc(F)cc2)CC1 (stereo unspecified) | -22.3 | 
CC(=O)Nc1ccc(S(=O)(=O)N2CCC(N(C)CCC(C)C)CC2)cc1 | -14.4 | 
CCC(C)N1CC(=O)N2Cc3[nH]c4ccccc4c3C[C@H]2C1=O (stereo partly specified) | -16.6 | 
CNc1ccc(-c2nc(-c3ccco3)no2)cc1[N+](=O)[O-] | -19.6 | 
Cc1nnc2sc(-c3ccco3)nn12 |  | inactive
C/C(COc1ccccc1)=N\NC(=O)c1nnn(-c2nonc2N)c1-c1ccc(C)cc1 |  | inactive
Cc1nn2c(NCCN(C)C)c3c(nc2c1-c1ccccc1)CCC3 |  | 25.9 µM (active)
CC(=O)N1CCCc2cc(S(=O)(=O)N3CCCC(C(=O)N4CCN(c5cccc(Cl)c5)CC4)C3)ccc21 (stereo unspecified) |  | 2.59 µM (active) and 8.2 µM (active)
O=S1(=O)CC(N2CCN(CCO)CC2)CN1Cc1cn(Cc2ccc(Cl)cc2)nn1 (stereo unspecified) | -19.6 | 
CCOC(=O)c1c(C)[nH]c(CCC(=O)NCCCN2CCN(c3cccc(Cl)c3)CC2)c1C |  | 16.4 µM (active)
CC1CCCCN1C(=O)CCS(=O)(=O)Cc1ccccc1 (stereo unspecified) | -3.87 | 
C=CCOC(=O)C1=C[C@@H](c2ccc3c(c2)OCO3)C[C@@H](OCCCCO)O1 | -79.5 | 
O=C(Nc1cccc(C(F)(F)F)c1)c1ccc(N2CCNCC2)c([N+](=O)[O-])c1 |  | 18.4 µM (active)
O=Cc1ccc(Oc2cccc(C(F)(F)F)c2)nc1 | -4.01 | 
Cc1ccc(-c2c[n+](=O)c3c(n2[O-])CCC3)cc1 | 2.44 | 
CSc1nc(C)nc(C2CC2)c1C#N | -0.461 | 
CCCC[C@@H]1CN=C(N)N1CCc1cccc(F)c1 |  | 5.8 µM (active)
CCN(c1ccccc1)S(=O)(=O)c1ccc2[nH]c(=O)[nH]c2c1 | -5.25 | 
CCN1CCC2(CC1)N=C(c1ccc(F)cc1)C(=S)N2C(=O)c1ccc(C)cc1 |  | 5.8 µM (active)
CC[C@@H]1CCCCc2ccccc2[C@@H](C(=O)C[C@H](O)CC(C)=O)OC1=O | -13.8 | 
COc1ccc2cc(S(=O)(=O)Nc3ccccn3)ccc2c1 | -15.8 | 
CCN(CC)P(=O)(/C(Cl)=C\Nc1c(C)n(C)n(-c2ccccc2)c1=O)N(CC)CC | -4.15 | 
